PubChem BioAssay (NCI)
About 83,000 compounds went through this panel and 20% of them were active in at least one assay; those are over-represented in the sample as a whole.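 Assay: single dose, 48 h. Readout: percent growth (0 = no net growth; negative = cell death). Active: <10.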 Activity calls are given as the source filed them.

Test system: MDA-MB-468 breast
Assay: NCI-60 one-dose screen, 48 h (100 = growth as untreated, 0 = no growth, -100 = all killed)
Details: 10 µM unless noted

Compound | growth
Fc1ccc(NC(c2ccc(F)cc2)C2CCN(CCCCc3ccccc3)CC2)cc1 (stereo not given) | 7.21% (active)
COc1ccc2c(c1)c(-c1cc(N)n3nc(-c4cn(C)c5ccc(OC)cc45)cc3n1)cn2C | 142% (inactive)
Nc1n[nH]c2ccc([C@@H]3Nc4ccc5[nH]ncc5c4[C@H]4C5C=CC(C5)[C@@H]34)cc12 (stereo not given in full) | -12.2% (active)
Cc1cnc(SCc2ccc(Cl)cc2Cl)nc1Nc1ccc(Cl)c(Cl)c1 | 101% (inactive)
CCN(CC)CCOc1ccc(/C(=C(/C)c2ccccc2)c2ccc(OC(C)=O)cc2)cc1 | 87.9% (inactive)
CCOC(=O)C1=C(CCl)N(C)C(=O)NC1c1ccc2c(c1)OCO2 (stereo not given) | 24.1% (inactive)
COCCNC(C(=O)c1ccccc1)c1ccccc1 (stereo not given) | 90.8% (inactive)
Cc1nn(-c2ccccc2)c(N2CCCCC2)c1/C=N/NC(=O)Cn1c(=O)sc2ccccc21 | 85.5% (inactive)
NS(=O)(=O)c1ccc(Nc2nc(SCC(=O)c3ccc(Cl)cc3)nc3c2CCCC3)cc1 | 57.9% (inactive)
Cc1cccc(Cl)c1NC(=O)c1cnc(Nc2cc(N3CCOCC3)cc(S(C)(=O)=O)c2)s1 | 26.7% (inactive)
O=c1c2ccccc2oc2ccc(OCCCCCCN3CCCCCC3)cc12 | 20.2% (inactive)
COc1cc(C(=O)/C=C/c2c(-c3cccs3)nc3ccccn23)cc(OC)c1OC | -30.4% (active)
CNc1ccc(-c2cc(=O)oc3ccc(Cl)cc23)cc1 | 39.5% (inactive)
COc1ccc(/C=C/c2c(C(=O)/C=C/c3ccc(F)cc3)c(C)nc3ccccc23)cc1 | 51.5% (inactive)
Cc1nc(-c2cc3ccccc3c(N3CCN(C)CC3)n2)cs1 | 87% (inactive)
Cn1nc(-c2ccc(Cl)cc2)nc2c(=O)n(C)c(=O)nc1-2 | -73.2% (active)
O=C1O[C@@H](c2ccccc2Cl)[C@@H]2c3cc4c(cc3CCN12)OCO4 | 96.2% (inactive)
O=C(O)c1ccc2c3c(ncnc13)-c1ccccc1C2=O | 95.7% (inactive)
CCN(C(=O)Nc1ccccc1Cl)c1ccccc1 | 97.4% (inactive)
Nc1nc(N)c2c(n1)NC(c1cccc(Nc3ccnc4cc(C(F)(F)F)ccc34)c1)CC(c1ccccc1)=N2 (stereo not given) | 18.5% (inactive)

Compound | growth
NS(=O)(=O)c1ccc(-n2nc(C(=O)N/N=C\c3ccc(F)cc3)cc2-c2ccc(Cl)cc2)cc1 | 112% (inactive)
O=S(=O)(CCN1CCOCC1)Nc1cc(-c2ccc3ncnc(Nc4ccc(F)c(Cl)c4)c3c2)cnc1Cl | -34.4% (active)
OCCN1CCN(CCCN2c3ccccc3Sc3ccc(C(F)(F)F)cc32)CC1 | -47.1% (active)
Cc1ccc(S(=O)(=O)N/N=C/C2(c3ccccc3)CC2)cc1 | 95.8% (inactive)
CC(C)(C)C(=O)OCOP(=O)(OCOC(=O)C(C)(C)C)C1CCCN(OC(=O)c2ccccc2)C1=O (stereo not given) | 29.6% (inactive)
CCc1ccc(-c2nnc(COc3ccc(-c4nc5ccccc5[nH]4)cc3OC)o2)cc1 | 86.9% (inactive)
Cc1ccc(NC(=O)/C=C/c2ccccc2)c(C(N)=O)c1 | 22.5% (inactive)
CCN(CC)CCCCCCCCNc1c2ccc(Cl)cc2nc2ccc(OC)cc12 | -93.2% (active)
CC(C)(O)C(=O)O | 108% (inactive)
COc1ccc(N2CCN(c3nc(-c4cc(OC)c(OC)c(OC)c4)nc4ccccc34)CC2)cc1 | 76.2% (inactive)
O=c1[nH]c(=S)c2c(n1CCCO)CCC2 | 106% (inactive)
O=C(COc1ccc(C2SCC(=O)N2c2ccc(F)cc2)cc1)c1ccccc1 (stereo not given) | 89.1% (inactive)
CCOC(=O)c1c(N)c(C#N)cn1Cc1ccc(Cl)cc1Cl | 45.2% (inactive)
Cc1ccc(C(=O)NN2C(=O)CSC2c2cccc([N+](=O)[O-])c2)cn1 (stereo not given) | 105% (inactive)
CCN1/C(=C/C=C/c2n(-c3ccccc3)c3ccc(-c4nc5ccccc5s4)cc3[n+]2CC)N(c2ccccc2)c2ccc(-c3nc4ccccc4s3)cc21 | 8.94% (active)
O=C(Nc1cccc(C2=NCCN2)c1)c1ccc(-c2ccc(C(=O)Nc3cccc(C4=NCCN4)c3)cc2)cc1 | 62% (inactive)
COc1ccccc1/C=C/C(=O)c1nnn(-c2ccc(C(=O)O)cc2)c1C | 74.5% (inactive)
CSc1[nH]c(=O)ncc1F | 98.1% (inactive)
COC(=O)C1(NC(=O)CNC(=O)OCc2ccccc2)CCCC1 | 96.1% (inactive)
CN1CCN(c2c(F)cc(NC3=C(Cl)C(=O)c4ncccc4C3=O)cc2F)CC1 | -46.6% (active)
